# The list is not random: actives were taken first. Their share in the collection is about 6.7%.
# C diff HTS: inhibitors of Clostridium difficile growth. Clostridium difficile clinical isolate growth, OD600, 24 h; active compounds read low. growth activity, negative = inhibition, % at 16 µg/mL (by protocol). 86,000 tested, 0.25% active. AID 1259249;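 active means mean growth activity at or below -80% and every replicate also at or below -80%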;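 further: 0% = DMSO wells and -100% = levofloxacin 16 µg/mL wells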
# Pf Dd2 growth: P. falciparum Dd2 growth inhibition | AID 1159554 | SYBR Green, 72 h; active compounds read low | activity change, % at 10 µM | 94,000 tested, 2.3% active; in the data active means activity change below about -80%
# T cruzi growth-1: inhibitors of T. cruzi proliferation; T. cruzi beta-gal in NIH3T3, GalScreen luminescence, 90 h; inhibition, % at 8.34 µM; 77,000 tested, 5.9% active; AID 624255;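 active means mean inhibition above about 93%, with at least 55% of replicates each passing it, limit read from the data, passing the limit was not always enough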
# T cruzi growth-2: Trypanosoma cruzi proliferation inhibition; shares compounds with T cruzi growth-1; 5,600 tested, 72% active; T. cruzi beta-gal in NIH3T3, GalScreen luminescence, 90 h; inhibition, % at 8.35 µM; AID 651739;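 active means mean replicate inhibition above about 95% and at least 55% of replicates individually reaching it, limit read from the data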
# T cruzi growth-3: inhibitors of T. cruzi proliferation | 5,600 tested, 21% active | inhibition, % at 2.09 µM | shares compounds with T cruzi growth-1 | T. cruzi beta-gal in NIH3T3, GalScreen luminescence, 90 h;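 active means mean inhibition above about 95%, with at least 55% of replicates also reaching it, limit read from the data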;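 further: plate controls were neutral control median for no effect and positive control median for full effect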
# 3T3 cytotox: NIH/3T3 (mouse) viability loss; shares compounds with T cruzi growth-1; NIH/3T3 viability, CellTiter-Glo ATP luminescence, 90 h; cytotoxicity (signal decrease), % at 8.35 µM; 5,600 tested, 14% active; AID 651742;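 active means mean signal decrease across replicates above about 35% based on untreated-well scatter, with enough replicates individually passing, limit read from the data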;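 further: 0% = median of neutral control wells and 100% = median of positive control wells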
# 3T3 cytotox 2: kills mouse NIH/3T3 fibroblasts; shares compounds with T cruzi growth-1; AID 651744; inhibition, % at 24.9 µM; NIH/3T3 viability, CellTiter-Glo ATP luminescence, 90 h; 5,600 tested, 56% active;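 active means mean loss of cell viability signal at or above a set limit, and enough replicates individually reaching it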;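 further: 0% = median of neutral control wells and 100% = median of positive control wells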
# Starred values were filed as active, the others as inactive; ? = inconclusive; · = no result shown; ! = repeats disagree.
SMILES,C diff HTS,Pf Dd2 growth,T cruzi growth-1,T cruzi growth-2,T cruzi growth-3,3T3 cytotox,3T3 cytotox 2
CNC(=O)C[C@@H]1CC[C@@H]2[C@H](COc3ccc(NC(=O)Nc4cc(C)cc(C)c4)cc3C(=O)N2C)O1,2,6,10,·,·,·,·
CCCC#Cc1ccc([C@@H]2[C@@H](CO)N3CCCCN(S(=O)(=O)Cc4ccccc4)C[C@@H]23)cc1,34,-14,84,·,·,·,·
Cc1ccccc1S(=O)(=O)N1CCCCN2[C@H](CO)[C@H](c3ccc(-c4cccnc4)cc3)[C@H]2C1,21,-56,100*,108*,80,29,80*
C[C@H](CO)N1C[C@H](C)[C@@H](CN(C)C(=O)Nc2cccc3ccccc23)OCCCC[C@H](C)Oc2ccc(NC(=O)Cc3ccccc3)cc2C1=O,-15,?,35,·,·,·,·
CCC(=O)N1[C@@H]2CN(C(=O)c3cccc(OC)c3)c3ccccc3[C@@H]2[C@@H]1CO,0,-11,4,·,·,·,·
C[C@H](CO)N1C[C@H](C)[C@@H](CN(C)C(=O)Nc2ccc(C(F)(F)F)cc2)OCCCC[C@H](C)Oc2ccc(NC(=O)Nc3ccc(C(F)(F)F)cc3)cc2C1=O,1,-75,112*,112*,109*,-8,1
O=C(Nc1ccc2c(c1)[C@H]1C[C@H](CC(=O)N3CCOCC3)O[C@H](CO)[C@H]1O2)c1ccc2c(c1)OCO2,2,19,63,·,·,·,·
CCC(=O)N(C)C[C@H]1Oc2cc(C#CCN(C)C)ccc2S(=O)(=O)N([C@H](C)CO)C[C@@H]1C,1,7,102*,97*,91,-11,-1
OC[C@H]1[C@@H](c2ccc(C#CC3(O)CCCC3)cc2)[C@H]2CN(Cc3ccncc3)CCCCN21,0,0,5,·,·,·,·
CC(C)CC#Cc1cnc2c(c1)C(=O)N([C@@H](C)CO)C[C@@H](C)[C@@H](CN(C)C(=O)Nc1cc(F)ccc1F)O2,3,-57,?,104*,42,36*,74*
CN1CCN(C(=O)C[C@@H]2C[C@@H]3c4cc(NC(=O)Nc5ccc(C(F)(F)F)cc5)ccc4O[C@@H]3[C@H](CO)O2)CC1,3,-33,-9,·,·,·,·
Cc1ccc(S(=O)(=O)N[C@@H]2CC[C@@H](CCNC(=O)Cc3ccccn3)O[C@H]2CO)cc1,-2,2,?,26,18,-3,-21
C[C@@H]1CN([C@H](C)CO)C(=O)c2cc(NC(=O)Nc3cccc4ccccc34)ccc2O[C@@H](C)CCCCO[C@H]1CN(C)Cc1ccccc1,59,?,111*,92,105*,34,107*
O=C(C1CCCCC1)N1C[C@@H]2[C@H](c3ccccc31)[C@H](CO)N2C(=O)c1ccccc1F,-1,0,33,·,·,·,·
C[C@@H]1CN([C@H](C)CO)C(=O)c2cc(N(C)C)ccc2O[C@@H](C)CCCCO[C@@H]1CN(C)Cc1ccc(C(F)(F)F)cc1,28,-67,?,109*,88,18,107*
Cc1noc(C)c1NC(=O)Nc1ccc2c(c1)C(=O)N([C@@H](C)CO)C[C@@H](C)[C@H](CN(C)Cc1ccc(C(F)(F)F)cc1)OCCCC[C@H](C)O2,11,-44,85,·,·,·,·
Cc1ccc(S(=O)(=O)N(C)C[C@H]2OCCCC[C@@H](C)Oc3ccc(NC(=O)C4CCCCC4)cc3C(=O)N([C@@H](C)CO)C[C@H]2C)cc1,-4,-57,29,·,·,·,·
COc1ccc(NC(=O)Nc2ccc3c(c2)C(=O)N([C@@H](C)CO)C[C@@H](C)[C@@H](CN(C)Cc2ccc(Cl)c(Cl)c2)OCCCC[C@@H](C)O3)cc1,-1,-80*,126*,96*,114*,1,5
COCC(=O)Nc1ccc2c(c1)OC[C@H](C)N(Cc1ccccc1OC)C[C@H](C)[C@@H](OC)CN(C)C2=O,7,-13,·,·,·,·,·
Cc1cccc(CN(C)C[C@@H]2Oc3ncc(-c4cc5ccccc5o4)cc3C(=O)N([C@H](C)CO)C[C@@H]2C)c1,21,-63,99*,106*,77,44*,104*
CN1C(=O)c2cc(NC(=O)c3cccc(F)c3)ccc2OC[C@@H]2O[C@@H](CC(=O)NC3CCC3)CC[C@H]21,-2,-3,-6,·,·,·,·
COc1ccc2c3c([nH]c2c1)[C@H](CO)N(Cc1ccccc1)CC31CN(S(=O)(=O)c2ccc(C)cc2)C1,-4,-17,·,·,·,·,·
O=C(C[C@@H]1C[C@H]2c3cc(NC(=O)NC4CCCC4)ccc3O[C@H]2[C@@H](CO)O1)NCc1ccc(-c2ccccc2)cc1,6,7,85,·,·,·,·

# Screening results from PubChem BioAssay.
